Measurements: PubChem BioAssay (NCATS)
Inconclusive results are not listed. Unmarked numbers belong to inactive results. Calls follow the shape of the dose curve; as a rule, active = well fitted curve in either direction with a large enough effect (not every such curve was filed as active); inconclusive = small, poorly fitted or top-dose-only effect, or another doubt; inactive = flat fitted curve, though single readings scatter.

assay: AP1 Signaling Pathway (AID 357); conditions: ME-180 AP-1-bla reporter, EGF-induced, beta-lactamase ratio, 5 h; at 17.2 µM (top of the series) unless noted
Summary of the method: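 AP-1-bla ME-180 cells with beta-lactamase reporter under AP-1 response element, stimulated with EC50 EGF; compounds titrated, 5 hours at 37 degrees Celsius. CCF4 read at 460/530 nm ratio; positive and negative modulators judged by AC50.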
% is scaled to controls: 0 for no effect and ±100 for the full control effect.

Compound | activity change, negative = inhibition [%]
CCCCNC1=C(Br)C(=O)CC(C)(C)C1 | 4.07
O=C(CN1CCc2[nH]c3ccccc3c2C1)N1CCCCC1 | -7.36
CCCc1cc(=O)oc2c(CN3CCCC3)c(O)c(Cl)cc12 | -8.98
CC(C)Cc1nc(N2CCN(C(=O)Cc3ccccc3)CC2)c(C#N)c2c1COC(C)(C)C2 | -5.38
O=S(=O)(c1ccc(Cl)cc1)N1CCC(N2CCCCCC2)CC1 | 9.12
Cc1ccccc1OCc1nc2ccccc2c(=O)n1NC(=O)c1ccco1 | 4.16
Cc1cc(C)n(CC2CC(=O)N(c3ccc(F)c(Cl)c3)C2=O)n1 (stereo not drawn) | -5.28
CN1CCN(c2nc3c(c(=O)n(C)c(=O)n3C)n2Cc2cccc3ccccc23)CC1 | -9.31
O=C(c1ccc(F)cc1)N1CCC(N2CCCCCC2)CC1 | -5.56
N#CCSc1nc2c(cc1C#N)CCCCCC2 | -14.6
CCCCCc1ccc(-c2ccc(=O)[nH]n2)cc1 | 7.59
COc1ccc(CCn2c(=N)c(C(=O)NCc3ccco3)cc3c(=O)n4ccccc4nc32)cc1 | -1.64
CC1CCc2cc(F)cc3c(O)c(C(=O)NCc4ccco4)c(=O)n1c23 (stereo not drawn) | -28.9
COc1ccc(C2C(C#N)=C(SC)NC3=C2C(=O)CC(C)(C)C3)cc1 (stereo not drawn) | -6.47
CCOC(=O)COn1c(=O)c(-c2ccco2)[n+]([O-])c2ccccc21 | -20.1
COCCCn1cnc2c(c1=O)c1nc3ccccc3nc1n2CCc1ccccc1 | -15.7
C=CCn1c(=S)[nH]c2nc3c(cc2c1=O)CCCC3 | -14.7
Nc1c2c(nc3ccccc13)N(C1CCCCC1)CC2 | 13.8
CCOC(=O)/C(C#N)=C1\Nc2ccccc2N=C1N(CC(C)C)CC(C)C | 11.2
CCN1CC2=C(OC(N)=C(C#N)C2c2ccccc2)/C(=C\c2ccccc2)C1 (stereo not drawn) | -16.4

Compound | activity change, negative = inhibition [%]
CC1(C)Cc2c(sc(NC(=O)c3ccc(Br)o3)c2C#N)CO1 | -3.32
Cc1ccc(/C(O)=C2/C(=O)C(=O)N(Cc3ccco3)C2c2cccs2)cc1 (stereo not drawn) | 2.29
CCO/C(C)=N/n1c2nc3ccccc3nc2c2c(=O)n(Cc3ccccc3Cl)c(C)nc21 | -30
CC(C)C(=O)N1CCN(c2nc(-c3ccccc3)c3c(c2C#N)CCCC3)CC1 | -14.8
N#Cc1nc(COc2ccccc2Cl)oc1NCc1ccc(F)cc1 | -5.24
CCC(C)Nc1nc(-c2cccc(OC)c2O)nc2ccccc12 (stereo not drawn) | -28.3
Nc1ccc2c(c1)N1CCN=C1S2 | -0.461
CC1CN(C2CCN(C(=O)c3ccccc3)CC2)CC(C)O1 (stereo not drawn) | -5.21
Nc1ccc2oc(-c3cc(Br)ccc3Cl)nc2c1 | -29.4
COc1cccc(C(=O)OCCN(C)C(C)(C)C)c1 | 2.79
Cc1ccc(-n2ncc3c(N4CCC(C(N)=O)CC4)ncnc32)c(C)c1 | 5.42
CC1(C)Cc2c(sc3nc(SCC#N)n(C4CCCCC4)c(=O)c23)CO1 | 1.9
CCOc1ccc(/C(O)=C2/C(=O)C(=O)N(c3nc(C)c(C)s3)C2c2ccco2)cc1 (stereo not drawn) | -13.5
COC(=O)c1ccc(C2C(C(=O)c3cc4ccccc4o3)=C(O)C(=O)N2CCCN(C)C)cc1 (stereo not drawn) | -0.991
Cc1nc(N2CCN(Cc3ccccc3)CC2)c(C#N)c2c1COC(C)(C)C2 | -29.1
O=S(=O)(c1cccc(-c2csc(-c3ccccc3)n2)c1)N1CCOCC1 | -13.8
CCCCc1c(O)nc(SCCN(C)C)n(-c2ccccc2)c1=O | 10
N#Cc1cc(Oc2cccc3cccnc23)c(-n2nnc3ccccc32)cc1C#N | 11.4
N#Cc1c(-c2ccccc2Cl)cc(C2CC2)nc1N | 4.21

assay: Stat Signaling Pathway (AID 446); conditions: ME-180 (cervical carcinoma) SIE beta-lactamase reporter, IL-6 stimulated, 5 h; at 17.2 µM (top of the series) unless noted;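 also: ME-180 cervical cancer cells given 40 pM IL-6 alongside compound; SIE-controlled beta-lactamase reporter measured as 460/530 nm FRET emission ratio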
Summary of the method: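 Compound effects on IL-6-induced STAT reporter activity were measured in ME-180 cells. After overnight culture, cells were co-treated with 40 pM IL-6 for 5 hrs before beta-lactamase substrate loading at room temperature.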

Compound | activity, negative = inhibition [%]
CCCCNC1=C(Br)C(=O)CC(C)(C)C1 | -6.99
O=C(CN1CCc2[nH]c3ccccc3c2C1)N1CCCCC1 | 4.96
CCCc1cc(=O)oc2c(CN3CCCC3)c(O)c(Cl)cc12 | 0.152
CC(C)Cc1nc(N2CCN(C(=O)Cc3ccccc3)CC2)c(C#N)c2c1COC(C)(C)C2 | -23.7
O=S(=O)(c1ccc(Cl)cc1)N1CCC(N2CCCCCC2)CC1 | 3.47
Cc1ccccc1OCc1nc2ccccc2c(=O)n1NC(=O)c1ccco1 | 1.48
Cc1cc(C)n(CC2CC(=O)N(c3ccc(F)c(Cl)c3)C2=O)n1 (stereo not drawn) | -2.55
CN1CCN(c2nc3c(c(=O)n(C)c(=O)n3C)n2Cc2cccc3ccccc23)CC1 | -2.69
O=C(c1ccc(F)cc1)N1CCC(N2CCCCCC2)CC1 | -3.47
N#CCSc1nc2c(cc1C#N)CCCCCC2 | 5.36
CCCCCc1ccc(-c2ccc(=O)[nH]n2)cc1 | 13.6
COc1ccc(CCn2c(=N)c(C(=O)NCc3ccco3)cc3c(=O)n4ccccc4nc32)cc1 | 2.96
CC1CCc2cc(F)cc3c(O)c(C(=O)NCc4ccco4)c(=O)n1c23 (stereo not drawn) | -2.44
COc1ccc(C2C(C#N)=C(SC)NC3=C2C(=O)CC(C)(C)C3)cc1 (stereo not drawn) | -6.08
CCOC(=O)COn1c(=O)c(-c2ccco2)[n+]([O-])c2ccccc21 | 12.3
COCCCn1cnc2c(c1=O)c1nc3ccccc3nc1n2CCc1ccccc1 | -9.66
C=CCn1c(=S)[nH]c2nc3c(cc2c1=O)CCCC3 | -11.2
Nc1c2c(nc3ccccc13)N(C1CCCCC1)CC2 | 16.7
CCOC(=O)/C(C#N)=C1\Nc2ccccc2N=C1N(CC(C)C)CC(C)C | -4.73
CCN1CC2=C(OC(N)=C(C#N)C2c2ccccc2)/C(=C\c2ccccc2)C1 (stereo not drawn) | -29.2

Compound | activity, negative = inhibition [%]
CC1(C)Cc2c(sc(NC(=O)c3ccc(Br)o3)c2C#N)CO1 | -9.34
Cc1ccc(/C(O)=C2/C(=O)C(=O)N(Cc3ccco3)C2c2cccs2)cc1 (stereo not drawn) | -12.7
CCO/C(C)=N/n1c2nc3ccccc3nc2c2c(=O)n(Cc3ccccc3Cl)c(C)nc21 | -8.13
CC(C)C(=O)N1CCN(c2nc(-c3ccccc3)c3c(c2C#N)CCCC3)CC1 | -9.28
N#Cc1nc(COc2ccccc2Cl)oc1NCc1ccc(F)cc1 | -20.3
CCC(C)Nc1nc(-c2cccc(OC)c2O)nc2ccccc12 (stereo not drawn) | -18.2
Nc1ccc2c(c1)N1CCN=C1S2 | 8.4
CC1CN(C2CCN(C(=O)c3ccccc3)CC2)CC(C)O1 (stereo not drawn) | 3.62
Nc1ccc2oc(-c3cc(Br)ccc3Cl)nc2c1 | 0.658
COc1cccc(C(=O)OCCN(C)C(C)(C)C)c1 | 3.74
Cc1ccc(-n2ncc3c(N4CCC(C(N)=O)CC4)ncnc32)c(C)c1 | -2.42
CC1(C)Cc2c(sc3nc(SCC#N)n(C4CCCCC4)c(=O)c23)CO1 | 10
CCOc1ccc(/C(O)=C2/C(=O)C(=O)N(c3nc(C)c(C)s3)C2c2ccco2)cc1 (stereo not drawn) | -19
COC(=O)c1ccc(C2C(C(=O)c3cc4ccccc4o3)=C(O)C(=O)N2CCCN(C)C)cc1 (stereo not drawn) | -11.4
Cc1nc(N2CCN(Cc3ccccc3)CC2)c(C#N)c2c1COC(C)(C)C2 | -15.6
O=S(=O)(c1cccc(-c2csc(-c3ccccc3)n2)c1)N1CCOCC1 | -9.15
CCCCc1c(O)nc(SCCN(C)C)n(-c2ccccc2)c1=O | 2.07
N#Cc1cc(Oc2cccc3cccnc23)c(-n2nnc3ccccc32)cc1C#N | 11.7
N#Cc1c(-c2ccccc2Cl)cc(C2CC2)nc1N | -2.15
